# From PubChem BioAssay (NCATS)
# Inconclusive results are not listed. Entries that show only a call come without a potency. The source made the active and inactive calls. Unless noted, calls come from the whole dose curve; as a rule, active = well fitted curve in the direction sought with a large enough effect; inconclusive = small, poorly fitted or top-dose-only effect, or another doubt; inactive = no such curve, though single readings can be large; an effect the other way counts as inactive or inconclusive.
# What was measured:
# [1] = qHTS assay for small molecule antagonists of peroxisome proliferator-activated receptor delta signaling (AID 588535; active = well fitted inhibition curve with a large enough effect in the signal ratio, with a control signal flat, not every such curve was filed as active; the % refers to the signal ratio;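 for max response: cells co-treated with a PPAR-delta agonist as stimulator during compound exposure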); details: HEK293T PPARd-UAS-bla, beta-lactamase FRET ratio, 18 h; 460 nm channel
# How it was run: (§1)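 Reporter: UAS-bla under PPAR-delta response element, HEK293T host. Medium: 2% charcoal/dextran FBS. Dosing: titration, 18 hrs, 37 C. Detection: CCF4, 2 hrs RT, 405 ex/460 and 530 em.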
# [2] = target: Peroxisome proliferator-activated receptor delta (Homo sapiens) (UniProt Q03181); test: as above
# Peroxisome proliferator-activated receptor delta (Homo sapiens), sequence (Q03181 whole entry, looked up): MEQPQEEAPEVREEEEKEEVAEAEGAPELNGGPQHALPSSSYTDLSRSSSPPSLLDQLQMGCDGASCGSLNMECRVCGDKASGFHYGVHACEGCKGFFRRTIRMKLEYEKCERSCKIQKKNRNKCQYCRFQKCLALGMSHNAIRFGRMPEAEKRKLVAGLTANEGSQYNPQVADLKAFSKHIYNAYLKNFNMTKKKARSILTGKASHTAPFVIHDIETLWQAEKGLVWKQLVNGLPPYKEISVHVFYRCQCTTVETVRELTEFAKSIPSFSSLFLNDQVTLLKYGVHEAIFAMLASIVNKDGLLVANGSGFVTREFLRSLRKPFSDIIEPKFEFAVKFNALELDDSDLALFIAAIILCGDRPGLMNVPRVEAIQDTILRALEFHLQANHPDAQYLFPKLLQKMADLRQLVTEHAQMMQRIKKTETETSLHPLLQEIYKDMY
# How it was run: as §1
# [3] = target: Peroxisome proliferator-activated receptor gamma (Homo sapiens) (UniProt P37231); test: qHTS assay for small molecule agonists of peroxisome proliferator-activated receptor gamma signaling (AID 588536; active = well fitted curve in the direction sought with a large enough effect in the signal ratio, with a control signal flat, not every such curve was filed as active; the % refers to the signal ratio)
# Peroxisome proliferator-activated receptor gamma (Homo sapiens), sequence (P37231 whole entry, looked up): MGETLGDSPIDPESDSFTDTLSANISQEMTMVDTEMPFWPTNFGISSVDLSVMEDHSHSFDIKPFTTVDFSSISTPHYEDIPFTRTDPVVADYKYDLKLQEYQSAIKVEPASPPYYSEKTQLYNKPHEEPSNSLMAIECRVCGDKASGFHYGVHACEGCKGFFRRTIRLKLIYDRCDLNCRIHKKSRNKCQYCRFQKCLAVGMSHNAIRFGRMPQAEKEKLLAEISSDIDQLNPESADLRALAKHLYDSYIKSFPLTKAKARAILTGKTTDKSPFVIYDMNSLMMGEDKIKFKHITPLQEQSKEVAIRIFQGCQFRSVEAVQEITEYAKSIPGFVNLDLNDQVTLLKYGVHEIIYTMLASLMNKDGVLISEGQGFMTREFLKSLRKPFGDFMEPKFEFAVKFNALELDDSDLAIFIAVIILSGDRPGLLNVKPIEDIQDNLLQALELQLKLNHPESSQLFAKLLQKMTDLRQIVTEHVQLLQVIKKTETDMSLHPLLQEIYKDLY
# How it was run: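 Test agents, titrated, stimulated HEK293 UAS-bla cells overnight (16 h, 37 C). Substrate CCF4 was then added for two hours at room temperature before fluorescence reading.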
# [4] = target: Peroxisome proliferator-activated receptor gamma (Homo sapiens) (UniProt P37231); test: qHTS assay for small molecule antagonists of peroxisome proliferator-activated receptor gamma signaling (AID 588537; active = well fitted inhibition curve with a large enough effect in the signal ratio, with a control signal flat, not every such curve was filed as active; the % refers to the signal ratio;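 note: reporter cells co-stimulated with 50 nM rosiglitazone agonist during compound treatment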)
# How it was run: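 We seeded GeneBLAzer HEK293 reporter cells at 3000 per well, allowed 6-6.5 h attachment at 37 C, then co-treated with test compound titrations and 50 nM rosiglitazone overnight (16 h). Inhibition was quantified from 460/530 nm emission ratios.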
# [5] = target: Vitamin D3 receptor (Homo sapiens) (UniProt P11473); test: qHTS assay for small molecule antagonists of vitamin D receptor signaling (AID 588541; calls by dose curve;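 note: receptor activated by calcitriol during compound treatment; series mostly up to about 77 µM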)
# Vitamin D3 receptor (Homo sapiens), sequence (P11473 whole entry, looked up): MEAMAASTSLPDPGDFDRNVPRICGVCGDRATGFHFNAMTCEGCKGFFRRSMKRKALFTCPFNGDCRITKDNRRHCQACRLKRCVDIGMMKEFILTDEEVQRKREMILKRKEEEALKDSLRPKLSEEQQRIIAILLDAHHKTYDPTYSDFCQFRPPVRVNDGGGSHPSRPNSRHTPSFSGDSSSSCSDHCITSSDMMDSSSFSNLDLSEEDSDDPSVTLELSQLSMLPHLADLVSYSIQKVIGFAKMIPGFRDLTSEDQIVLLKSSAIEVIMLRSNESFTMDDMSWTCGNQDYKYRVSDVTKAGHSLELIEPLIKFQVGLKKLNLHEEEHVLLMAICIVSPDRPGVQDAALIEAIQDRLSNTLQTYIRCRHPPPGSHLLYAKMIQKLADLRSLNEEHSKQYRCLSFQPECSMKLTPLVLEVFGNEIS
# How it was run: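 VDR-UAS-bla HEK293T cells (2000/well, 2% charcoal-stripped FBS) were treated with titrated compounds plus 1-alpha,25-dihydroxyvitamin D3 (50 nM or 3 nM final) for 16 h at 37 C. CCF4 beta-lactamase fluorescence was read; Hill fits gave IC50.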
# [6] = target: Vitamin D3 receptor (Homo sapiens) (UniProt P11473); test: qHTS assay for small molecule agonists of vitamin D receptor signaling (AID 588543; calls by dose curve)
# How it was run: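 Agonist-mode beta-lactamase reporter: HEK293T VDR-UAS-bla cells in charcoal-stripped 2% FBS, compound series 16 h 37 C, CCF4 2 h RT. EC50 from Hill fit, scaled against DMSO and 50 nM calcitriol control.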
# [7] = qHTS assay for small molecule agonists of retinoid X receptor alpha signaling (AID 588544); details: HEK293T RXRa-UAS-bla, beta-lactamase reporter, 18 h; 530 nm emission
# [8] = target: Thyroid hormone receptor beta (Homo sapiens) (UniProt P10828); test: qHTS assay for small molecule agonists of thyroid hormone receptor beta signaling (AID 588545; calls by dose curve)
# Thyroid hormone receptor beta (Homo sapiens), sequence (P10828 whole entry, looked up): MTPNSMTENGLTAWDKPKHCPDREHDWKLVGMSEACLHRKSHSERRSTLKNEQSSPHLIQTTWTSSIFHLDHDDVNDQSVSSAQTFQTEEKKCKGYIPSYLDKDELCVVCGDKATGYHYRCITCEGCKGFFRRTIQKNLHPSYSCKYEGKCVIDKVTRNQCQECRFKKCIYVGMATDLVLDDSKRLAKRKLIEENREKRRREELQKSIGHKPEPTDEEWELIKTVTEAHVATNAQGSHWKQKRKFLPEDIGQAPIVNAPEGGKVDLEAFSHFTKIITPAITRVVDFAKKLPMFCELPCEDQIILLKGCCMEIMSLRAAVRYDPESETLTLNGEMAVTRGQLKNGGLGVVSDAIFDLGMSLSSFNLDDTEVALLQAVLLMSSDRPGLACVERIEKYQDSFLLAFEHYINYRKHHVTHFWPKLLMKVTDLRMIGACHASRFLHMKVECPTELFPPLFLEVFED
# How it was run: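 TR-UAS-bla-GripTite HEK 293 cells in medium with 2% charcoal/dextran FBS, 0.1 mM NEAA and 1 mM sodium pyruvate were treated with titrated compounds for 18 hrs at 37 C. Beta-lactamase reporter was read with CCF4 dye (ex 405, em 460/530 nm); EC50 from Hill fits.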
# [9] = qHTS assay for small molecule antagonists of retinoid X receptor alpha signaling (AID 588546; active = well fitted inhibition curve with a large enough effect in the signal ratio, with a control signal flat, not every such curve was filed as active; the % refers to the signal ratio;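 note: cells stimulated with 9-cis-retinoic acid as agonist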); details: HEK293T RXRa-UAS-bla, beta-lactamase ratio, antagonist mode; measured here: W530 green channel, cytotoxicity proxy
# How it was run: (§2)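 Beta-lactamase reporter inhibition, read as CCF4 fluorescence ratio (ex 405, em 460/530 nm) after 2 h at RT. HEK293T UAS-bla cells, 2500/well, were stimulated with 9-cis-RA at 500 or 100 nM final alongside test compound for 18 h at 37 C.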
# [10] = target: Retinoic acid receptor RXR-alpha (Homo sapiens) (UniProt P19793); test: as above; details: HEK293T RXRa-UAS-bla, beta-lactamase ratio, antagonist mode
# How it was run: as §2
# [11] = target: Thyroid hormone receptor beta (Homo sapiens) (UniProt P10828); test: qHTS assay for small molecule antagonists of thyroid hormone receptor beta signaling (AID 588547; active = well fitted inhibition curve with a large enough effect in the signal ratio, with a control signal flat, not every such curve was filed as active; the % refers to the signal ratio;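 note: cells stimulated with 0.4 nM T3 agonist during compound exposure; series mostly up to about 77 µM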); details: TR-UAS-bla HEK293, beta-lactamase ratio, antagonist mode, 18 h
# How it was run: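 TR-UAS-bla GripTite HEK293 cells in 2% charcoal/dextran FBS medium were preincubated 4 h at 37 C, given compound (0.59 nM to 92 uM) plus 0.4 nM T3 (final) for 18 h, then CCF4 for 2 h at RT; Hill fit gave IC50.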
# [12] = qHTS assay for small molecule activators of the p53 signaling pathway (AID 651743; active = well fitted activation curve with a large enough effect in the signal ratio, not every such curve was filed as active; the % refers to the signal ratio; note: series mostly up to about 92 µM); details: HCT-116 p53RE-bla, beta-lactamase FRET ratio, 16 h; activation: stronger effect = higher value
# How it was run: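 Cell-based beta-lactamase reporter (p53 response elements, HCT-116 background). After a 5-hour preincubation, cells received compound for 16 hours at 37 C; substrate development ran 2 hours at room temperature.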
# [13] = qHTS assay for small molecule activators of the nuclear factor-kappa B (NF-kB) signaling pathway (AID 651749; active = well fitted activation curve with a large enough effect in the signal ratio; the % refers to the signal ratio; note: series mostly up to about 77 µM); details: NF-kB-bla ME-180 cells, beta-lactamase FRET ratio, 16 h; stronger effect = higher value
# How it was run: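 Screening used 2,000 ME-180 reporter cells per well exposed to pinned compound (23 nL) or DMSO; after 16 hr at 37C, beta-lactamase expression under NF-kB control was assessed through FRET.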
# [14] = qHTS assay for environmental chemicals that activate the Aryl hydrocarbon Receptor (AhR) signaling pathway (AID 651777); details: 1A2-DRE human hepatoma cells, luciferase, 24 h; activation: stronger effect = higher value; note: nearly all actives have a fitted effect of over 15% in size
# How it was run: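 Luminescence read-out: One-Glo added for 30 min at RT after 24 hr compound treatment (37 C, 5% CO2) of human hepatoma cells expressing a DRE/CYP1A2 promoter–luciferase reporter; increased signal indicates AhR activation.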
# [15] = target: Peroxisome proliferator-activated receptor alpha (Homo sapiens) (UniProt Q07869); test: qHTS assay for small molecule agonists of the peroxisome proliferator-activated receptor alpha (PPARalpha) signaling pathway (AID 651778); details: PathHunter PPARalpha complementation, chemiluminescence, 6 h; max response: stronger effect = higher value
# Peroxisome proliferator-activated receptor alpha (Homo sapiens), sequence (Q07869 whole entry, looked up): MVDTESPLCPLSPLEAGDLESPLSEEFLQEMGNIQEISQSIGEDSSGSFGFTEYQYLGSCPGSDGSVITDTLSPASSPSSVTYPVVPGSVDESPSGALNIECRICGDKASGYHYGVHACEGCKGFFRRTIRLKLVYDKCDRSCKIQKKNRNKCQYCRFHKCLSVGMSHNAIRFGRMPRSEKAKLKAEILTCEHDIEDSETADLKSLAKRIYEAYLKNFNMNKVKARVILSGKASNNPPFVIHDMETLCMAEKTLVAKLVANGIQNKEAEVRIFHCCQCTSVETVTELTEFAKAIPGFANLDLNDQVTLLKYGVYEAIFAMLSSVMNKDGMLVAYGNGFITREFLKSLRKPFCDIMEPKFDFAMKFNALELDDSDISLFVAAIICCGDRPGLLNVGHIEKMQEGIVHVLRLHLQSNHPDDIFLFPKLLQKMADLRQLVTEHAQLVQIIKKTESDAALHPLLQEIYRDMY
# How it was run: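 Cells plated at 2,000/well and held overnight at 37 C, 5% CO2, then compound added by pin tool for 6 hr; after PathHunter detection reagent and 60 min at room temperature, chemiluminescence from enzyme complementation was read.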
# [16] = qHTS assay for small molecule agonists of the antioxidant response element (ARE) signaling pathway measured by Nrf2-dependant transcriptional activity (AID 720636; active = well fitted curve in the direction sought with a large enough effect in the repeat runs; an effect the other way counts as inactive or inconclusive;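 note: HepG2 cells with an ARE-driven luciferase reporter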)
# How it was run: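 HepG2 ARE-luc reporter line, 1% dialyzed FBS; 6 hr attachment at 37 C, compound pinned in, 16 hr at 37 C/5% CO2; ONE-Glo, 30 min RT, luminescence read.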
# [17] = qHTS assay for small molecule agonists of the antioxidant response element (ARE) signaling pathway measured by Nrf2-dependant transcriptional activity - cell viability counter screen (AID 720653; active = well fitted curve in the direction sought with a large enough effect in the repeat runs; an effect the other way counts as inactive or inconclusive); details: ARE-bla HepG2 viability, CellTiter-Glo ATP luminescence, 16 h; max response: stronger effect = lower value
# How it was run: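 ARE-bla HepG2 cells (2,000/well) rested 5 hrs at 37C/5% CO2, then exposed to compounds in DMSO for 16 hrs. Viability was read in the same wells as intracellular ATP by luminescence, 30 min at room temperature after reagent addition.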
# [18] = qHTS assay for cell viability of HEK293 cells (AID 743288); details: ATP luminescence (CellTiter-Glo), 18 h; max response: stronger effect = lower value; note: nearly all actives have a fitted effect of over 50% in size
# How it was run: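 Total intracellular ATP, measured with a luciferase-coupled reagent, indicates the number of viable HEK293 cells. Exposure to test chemicals lasts 18 h at 37 C in 1,536-well format at 2,000 cells/well.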
# [19] = qHTS assay for cell viability of the p53RE-bla HCT-116 cell line (AID 743292); note: nearly all actives have a fitted effect of over 55% in size
# How it was run: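 Luminescent ATP quantitation (CellTiter-Glo) served as the viability read-out; reagent was added after 16 h compound exposure at 37 C and read after 30 min at room temperature. Cells: p53RE-bla HCT-116, 4,000 per well.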
# [20] = NCATS anti-infectives library activity on HEK293 viability as a counter-qHTS vs the C. elegans viability qHTS (AID 1745854);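 note: HEK293 cells exposed to compounds for 24 hr before the viability read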
# How it was run: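 HEK293 cells (1,500/well) exposed 24 hr at 37C to 1:5 titrations, up to 41.7 uM final; counter-screen to a C. elegans viability qHTS. Viability by CellTiter-Glo luminescence after 10 min at room temperature; digitonin as control.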
# [21] = target: Glutathione peroxidase 1 (Homo sapiens) (UniProt P07203); test: Primary qHTS Assay for Inhibitors of Recombinant Selenoprotein Glutathione Peroxidase 1 (GPX1) (AID 1845191); note: nearly all actives have a fitted effect of over 65% in size
# Glutathione peroxidase 1 (Homo sapiens), sequence (P07203 whole entry, looked up): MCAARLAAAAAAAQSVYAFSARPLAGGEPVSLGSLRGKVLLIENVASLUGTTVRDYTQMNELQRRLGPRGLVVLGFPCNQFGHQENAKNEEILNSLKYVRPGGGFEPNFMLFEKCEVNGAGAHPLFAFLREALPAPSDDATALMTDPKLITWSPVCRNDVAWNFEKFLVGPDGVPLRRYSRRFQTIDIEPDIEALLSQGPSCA
# How it was run: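 Recombinant GPX1 (10 nM final) was preincubated with compound for 30 min at room temperature, then reacted with 1 mM GSH, 0.5 mM CHP, 0.5 mM NADPH and 100 nM glutathione reductase; NADPH fluorescence (340/450 nm) was read at 0 and 15 min.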
# [22] = target: Phospholipid hydroperoxide glutathione peroxidase GPX4 (Homo sapiens) (UniProt P36969); test: Primary qHTS Assay for Inhibitors of Recombinant Selenoprotein Glutathione Peroxidase 4 (GPX4) (AID 1845192); note: nearly all actives have a fitted effect of over 65% in size
# Phospholipid hydroperoxide glutathione peroxidase GPX4 (Homo sapiens), sequence (P36969 whole entry, looked up): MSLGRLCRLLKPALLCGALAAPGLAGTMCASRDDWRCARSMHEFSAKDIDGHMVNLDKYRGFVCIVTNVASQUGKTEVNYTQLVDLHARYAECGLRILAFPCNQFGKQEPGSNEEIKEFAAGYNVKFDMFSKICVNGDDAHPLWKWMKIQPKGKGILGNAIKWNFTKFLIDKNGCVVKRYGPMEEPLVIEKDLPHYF
# How it was run: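 GR-coupled readout: 100 nM GR, 1 mM GSH, 0.5 mM NADPH; NADPH fluorescence (ex 340/em 450 nm) read at t=0 and after 15 min RT. GPX4 200 nM, preincubated 30 min with compound; substrate 0.5 mM CHP.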
# [23] = target: Nuclear receptor subfamily 1 group I member 2 (Rattus norvegicus) (UniProt Q9R1A7); test: qHTS assay for small molecule activators of the rat pregnane X receptor (rPXR) signaling pathway (AID 651751; call rule not given here); details: rPXR reporter cells, luciferase (One-Glo), 24 h
# [24] = qHTS assay for small molecule activators of the human pregnane X receptor (PXR) signaling pathway (AID 720659; call rule not given here)
# [25] = NCATS anti-infectives library activity on the primary C. elegans qHTS viability assay (AID 1745855; calls by dose curve)
# How it was run: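 Viability read-out is GFP fluorescence of PE254-GFP-FLuc C. elegans, measured by laser cytometry (488 nm) at day 0, 3 and 7. Ten L1 worms per well were incubated 7 days at 21 °C with compounds and bacterial capsules in S medium.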
# [26] = target: Glucocorticoid receptor (Homo sapiens) (UniProt P04150); test: GR-GFP Redistribution (AID 450;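 active = compounds whose dose series gives a full or clear partial fitted curve of increased nuclear translocation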; note: potency is the fitted concentration of half-maximal effect); details: U2OS GR-GFP nuclear translocation, laser cytometry, 2 h
# Glucocorticoid receptor (Homo sapiens), sequence (P04150 whole entry, looked up, the tested form may be a part): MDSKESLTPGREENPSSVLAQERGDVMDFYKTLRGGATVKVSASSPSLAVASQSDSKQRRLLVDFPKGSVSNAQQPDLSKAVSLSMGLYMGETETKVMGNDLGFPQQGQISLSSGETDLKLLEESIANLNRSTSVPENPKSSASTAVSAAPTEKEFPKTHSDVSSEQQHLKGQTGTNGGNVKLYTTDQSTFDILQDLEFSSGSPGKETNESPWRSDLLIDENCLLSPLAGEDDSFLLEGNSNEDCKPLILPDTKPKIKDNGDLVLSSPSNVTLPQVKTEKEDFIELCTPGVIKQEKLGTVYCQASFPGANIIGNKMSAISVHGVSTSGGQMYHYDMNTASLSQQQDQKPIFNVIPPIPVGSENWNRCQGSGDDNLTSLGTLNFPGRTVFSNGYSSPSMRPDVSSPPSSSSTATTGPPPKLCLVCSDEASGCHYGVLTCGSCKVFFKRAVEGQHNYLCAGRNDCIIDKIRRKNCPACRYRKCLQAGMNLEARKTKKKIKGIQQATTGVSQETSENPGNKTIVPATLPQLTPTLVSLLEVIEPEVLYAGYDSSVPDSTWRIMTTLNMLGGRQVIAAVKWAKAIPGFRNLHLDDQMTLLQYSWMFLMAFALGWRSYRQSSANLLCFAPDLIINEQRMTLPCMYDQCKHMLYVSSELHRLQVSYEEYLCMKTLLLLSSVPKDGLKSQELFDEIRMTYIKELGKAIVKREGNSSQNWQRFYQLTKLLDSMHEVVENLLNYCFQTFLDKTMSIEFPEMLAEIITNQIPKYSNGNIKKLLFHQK
# [27] = target: Glucocorticoid receptor (Homo sapiens) (UniProt P04150); test: GR-EFC Redistribution (AID 451; calls by dose curve; note: potency is the fitted concentration of half-maximal effect); details: CHO-K1 GR-EFC translocation, beta-gal luminescence, 2 h
# How it was run: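 CHO-K1 cells stably expressing nuclear-localized β-gal enzyme acceptor and GR fused C-terminally to the enzyme donor fragment; ligand-driven nuclear translocation restores β-gal by complementation. Compounds titrated up to 46 uM final, 2 h at 37 °C; luminescence read.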
# [28] = target: Mitogen-activated protein kinase 10 (Mus musculus) (UniProt Q61831); test: JNK3 AlphaScreen Assay (AID 530; active = well fitted curve in either direction with a large enough effect, not every such curve was filed as active;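 note: kinase came from lysate of stimulated human HepG2 cells; signal reports phosphorylation of biotinylated GST-cJun 1-79 at Ser73 with 10 µM ATP; series mostly up to about 57 µM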)
# How it was run: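 Inhibitors reduce antibody binding to phosphorylated biotin-cJun, lowering AlphaScreen luminescence. Lysates from HepG2 cells pre-activated by IL-1beta plus TNF-alpha supplied JNK3; compounds were titrated.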
# [29] = target: Cytochrome P450 3A4 (Homo sapiens) (UniProt P08684); test: qHTS Assay for Inhibitors and Substrates of Cytochrome P450 3A4 (AID 884); note: potency is the fitted concentration of half-maximal effect; nearly all actives have a fitted effect of over 50% in size
# Cytochrome P450 3A4 (Homo sapiens), sequence (P08684 whole entry, looked up): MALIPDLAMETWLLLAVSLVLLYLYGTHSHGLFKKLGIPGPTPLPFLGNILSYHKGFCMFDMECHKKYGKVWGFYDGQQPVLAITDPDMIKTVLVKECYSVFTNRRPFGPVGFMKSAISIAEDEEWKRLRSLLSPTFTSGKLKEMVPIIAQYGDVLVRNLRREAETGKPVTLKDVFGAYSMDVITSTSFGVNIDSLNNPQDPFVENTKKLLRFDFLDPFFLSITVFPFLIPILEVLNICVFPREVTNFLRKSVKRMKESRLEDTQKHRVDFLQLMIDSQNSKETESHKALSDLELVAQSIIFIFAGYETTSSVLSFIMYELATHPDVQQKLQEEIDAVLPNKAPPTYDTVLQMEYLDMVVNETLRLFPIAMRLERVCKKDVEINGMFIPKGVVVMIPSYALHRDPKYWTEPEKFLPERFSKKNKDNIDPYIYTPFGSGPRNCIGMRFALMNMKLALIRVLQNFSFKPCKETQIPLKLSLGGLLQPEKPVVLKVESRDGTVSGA
# How it was run: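 20 nM human CYP3A4 with 25 uM Luciferin-PPXE (at KM) in 200 mM KPO4, preincubated 10 min with compound; NADPH regeneration started a 60 min RT reaction. Luciferin detected by luminescence, normalized to 57 uM ketoconazole as full inhibition.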
# [30] = target: Cytochrome P450 3A4 (Homo sapiens) (UniProt P08684); test: qHTS Assay for Activators of Cytochrome P450 3A4 (AID 885); note: nearly all actives have a fitted effect of over 65% in size
# How it was run: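 Steps: enzyme/substrate mix dispensed; compound added, 10 min RT; NADPH regeneration solution added, 60 min RT; luciferin detection buffer stops reaction; 20 min later luminescence measured.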
# [31] = target: Cytochrome P450 2D6 (Homo sapiens) (UniProt P10635); test: qHTS Assay for Inhibitors and Substrates of Cytochrome P450 2D6 (AID 891); note: potency is the fitted concentration of half-maximal effect; nearly all actives have a fitted effect of over 60% in size
# How it was run: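 Human CYP2D6 (5 nM) with 30 uM Luciferin-ME EGE (at Km) in 100 mM KPO4, compound preincubated 10 min, then NADPH regeneration system for 60 min at room temperature. Luciferin read by luminescence; normalized to 1.43 uM quinidine.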
# [32] = target: Cytochrome P450 2C19 (Homo sapiens) (UniProt P33261); test: qHTS Assay for Inhibitors and Substrates of Cytochrome P450 2C19 (AID 899); note: potency is the fitted concentration of half-maximal effect; nearly all actives have a fitted effect of over 60% in size
# Cytochrome P450 2C19 (Homo sapiens), sequence (P33261 whole entry, looked up): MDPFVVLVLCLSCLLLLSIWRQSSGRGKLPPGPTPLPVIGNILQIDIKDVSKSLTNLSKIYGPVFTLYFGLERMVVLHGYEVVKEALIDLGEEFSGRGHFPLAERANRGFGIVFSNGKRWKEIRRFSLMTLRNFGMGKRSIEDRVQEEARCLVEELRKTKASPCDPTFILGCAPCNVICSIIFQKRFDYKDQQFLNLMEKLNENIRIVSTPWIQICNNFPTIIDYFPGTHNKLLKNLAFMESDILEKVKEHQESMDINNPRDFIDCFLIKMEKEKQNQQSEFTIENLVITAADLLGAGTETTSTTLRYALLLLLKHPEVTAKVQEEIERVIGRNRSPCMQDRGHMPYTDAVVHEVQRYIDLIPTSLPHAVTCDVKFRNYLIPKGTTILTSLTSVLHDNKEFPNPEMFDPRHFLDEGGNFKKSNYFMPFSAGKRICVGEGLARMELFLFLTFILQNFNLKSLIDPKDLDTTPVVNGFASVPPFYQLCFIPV
# How it was run: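 In 50mM KPO4, the reaction held 5nM enzyme and KM-level (10uM) Luciferin-H EGE; it ran 60 min at 37C after NADPH regeneration and a 10 min compound preincubation. Luminescence values were scaled to 57uM ketoconazole as complete inhibition.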
# [33] = target: DNA dC->dU-editing enzyme APOBEC-3G (Homo sapiens) (UniProt Q9HC16); test: qHTS for inhibitors of Vif-A3G interactions: Validation (AID 588379)
# DNA dC->dU-editing enzyme APOBEC-3G (Homo sapiens), sequence (Q9HC16 whole entry, looked up): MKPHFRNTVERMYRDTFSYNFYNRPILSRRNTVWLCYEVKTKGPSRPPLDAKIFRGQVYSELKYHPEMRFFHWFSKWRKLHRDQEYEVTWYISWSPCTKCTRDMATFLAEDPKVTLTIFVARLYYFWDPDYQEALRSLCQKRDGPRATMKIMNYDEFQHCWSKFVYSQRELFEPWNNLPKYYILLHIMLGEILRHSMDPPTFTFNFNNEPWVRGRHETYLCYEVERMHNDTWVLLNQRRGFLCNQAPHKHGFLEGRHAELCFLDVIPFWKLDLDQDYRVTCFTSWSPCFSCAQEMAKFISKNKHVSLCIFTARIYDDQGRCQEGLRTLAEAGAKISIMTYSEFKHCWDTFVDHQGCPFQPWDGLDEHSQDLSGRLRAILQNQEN
# How it was run: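 HeLa cells stably expressing Vif and A3G-eYFP, 700 cells/well, incubated overnight at 37 deg C, then exposed to compound overnight at 37 deg C. Inhibition of Vif-mediated degradation read as increased yellow fluorescence (Ex 488/Em 500-530) by laser-scanning cytometry.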
smiles,measurement,setting,value
C[Si](C)(C)O[Si](C)(C)O[Si](C)(C)C,max response,[1],25.8%
same,Potency,[2],inactive
same,outcome,[3],inactive
same,outcome,[4],inactive
same,outcome,[5],inactive
same,outcome,[6],inactive
same,max response,[7],-9.58%
same,outcome,[8],inactive
same,max response,[9],-9.81%
same,max response,[10],-6.04% (inactive)
same,activity change % (negative = inhibition),[11],-8.82% (inactive)
same,activation,[12],-8.05% (inactive)
same,activation,[13],-3.32% (inactive)
same,activation,[14],-0.707% (inactive)
same,max response,[15],0.325% (inactive)
same,Potency,[16],inactive
same,max response,[17],4.82% (inactive)
same,max response,[18],-3.28% (inactive)
same,Potency,[19],inactive
same,Potency,[20],inactive
same,Potency,[21],inactive
same,Potency,[22],inactive
same,max response,[23],0.588% (inactive)
same,outcome,[24],inactive
Cc1cccc(C)c1N(CC(=O)Nc1ccc(-c2ncon2)cc1)C(=O)C1CCS(=O)(=O)CC1,Potency,[20],inactive
same,Potency,[25],inactive
CC(=O)N[C@@H](CC(C)C)C(=O)N[C@@H](CC(C)C)C(=O)N[C@H](C=O)CCCN=C(N)N,Potency,[20],inactive
same,Potency,[25],inactive
O=c1ccc2cc3ccoc3cc2o1,Potency,[26],> 46 µM (inactive)
same,Potency,[27],> 46 µM (inactive)
same,Potency,[28],inactive
same,Potency,[29],31.6 µM (active)
same,outcome,[30],inactive
same,Potency,[31],2 µM (active)
same,Potency,[32],3.98 µM (active)
same,outcome,[33],inactive
same,Potency,[20],inactive
O=c1cc(-c2ccc(O)c(-c3c(O)cc(O)c4c(=O)cc(-c5ccc(O)cc5)oc34)c2)oc2cc(O)cc(O)c12,Potency,[20],inactive
same,Potency,[25],inactive
